According to PubChem BioAssay (EPA / NIEHS):
Active and inactive are the calls of the source. How the source made its calls: active means hit-call score of the fitted dose curve at least 0.9, where 1 is the maximum; inactive means score below 0.9.

Target: Aryl hydrocarbon receptor (Homo sapiens) (UniProt P35869)
Assay: ATG_Ahr_CIS: Attagene CIS-FACTORIAL HepG2 Assay for human Aryl Hydrocarbon Receptor (Ahr) (AID 2282930)
Conditions: HepG2 AhR cis-factorial reporter transcription; actives raise or lower the signal
Description: ATG_CIS is a cell-based, multiplexed-readout assay that uses HepG2, a human liver cell line, with measurements taken at 24 hours after chemical dosing in a 24-well plate.ATG_Ahr_CIS is one of 52 assay component(s) measured or calculated from the ATG_CIS assay. It is designed to make measurements of mRNA induction, a form of inducible reporter, as detected with fluorescence intensity signals by Reverse transcription polymerase chain reaction (RT-PCR) and Capillary electrophoresis technology.Data from the assay component ATG_Ahr_CIS was analyzed into 1 assay endpoint. This assay endpoint, ATG_Ahr_CIS, was analyzed with bidirectional fitting relative to DMSO as the negative control and baseline of activity. Using a type of inducible reporter, measures of mRNA for gain or loss-of-signal activity can be used to understand the reporter gene at the transcription factor-level as they relate to the gene AHR. Furthermore, this assay endpoint can be referred to as a primary readout, because this assay has produced multiple assay endpoints where this one serves a reporter gene function. To generalize the intended target to other relatable targets, this assay endpoint is annotated to the dna binding intended target family, where the subfamily is basic helix-loop-helix protein.
Human liver HepG2 cells are transiently transfected with multiple reporter transcription units (MRTUs) in 6-well plates using FuGene 6 reagent (Roche; 3 ml FuGene/1 mg DNA). The MRTU constructs are regulated by a cis-regulating element (promoter). […] A major difference between the CIS and TRANS system is that in CIS activities of endogenous TFs are measured, whereas the TRANS assay evaluates changes in activities of exogenous, chimeric NR-Gal4 proteins. […] At the end of 24 hour incubation, total RNA was isolated using TriZol reagent (Invitrogen). The isolated RNA is then reverse-transcribed using oligo(dT) primer and Mo-MLV reverse transcriptase (Invitrogen) with DNAse I (Ambion) treatment for 30 min. The one-tenth of the produced cDNA was amplified by PCR using Taq DNA polymerase (Invitrogen) and two reporter sequence-specific primers. The PCR products were fluorescently labeled by primer extension with 6-arboxyfluorescein (6-FAM) 5'-labeled reporter sequence-specific primer (2 min at 95 C, 20 s at 68 C and 10 min at 72 C) and these products were digested with 5U of HpaI (New England Biolabs) for 2h at 37 C. […] The raw capillary electrophoresis data was processed using Attagraph software (Attagene).

Sequence of Aryl hydrocarbon receptor (Homo sapiens) (P35869 whole entry, looked up): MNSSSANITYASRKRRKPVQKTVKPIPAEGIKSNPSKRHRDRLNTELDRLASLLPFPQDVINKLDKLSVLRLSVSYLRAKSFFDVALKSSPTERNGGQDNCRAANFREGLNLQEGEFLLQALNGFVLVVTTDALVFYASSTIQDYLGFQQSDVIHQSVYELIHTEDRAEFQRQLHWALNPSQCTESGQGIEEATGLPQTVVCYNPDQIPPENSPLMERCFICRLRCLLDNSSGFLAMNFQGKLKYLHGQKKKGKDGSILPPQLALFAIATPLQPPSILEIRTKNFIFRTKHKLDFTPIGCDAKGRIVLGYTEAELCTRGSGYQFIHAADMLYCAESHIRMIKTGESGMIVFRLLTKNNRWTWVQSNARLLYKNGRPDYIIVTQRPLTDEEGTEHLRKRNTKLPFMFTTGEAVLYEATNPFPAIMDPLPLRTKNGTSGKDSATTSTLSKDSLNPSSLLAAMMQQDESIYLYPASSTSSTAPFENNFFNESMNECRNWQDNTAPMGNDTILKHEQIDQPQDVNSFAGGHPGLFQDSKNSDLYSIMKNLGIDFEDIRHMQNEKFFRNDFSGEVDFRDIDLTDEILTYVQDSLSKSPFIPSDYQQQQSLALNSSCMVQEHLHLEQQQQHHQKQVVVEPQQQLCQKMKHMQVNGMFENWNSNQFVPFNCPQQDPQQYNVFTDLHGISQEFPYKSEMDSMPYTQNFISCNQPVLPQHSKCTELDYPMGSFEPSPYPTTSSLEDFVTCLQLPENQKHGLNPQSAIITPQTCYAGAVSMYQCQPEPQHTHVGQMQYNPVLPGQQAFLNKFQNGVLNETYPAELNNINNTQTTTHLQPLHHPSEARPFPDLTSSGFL

SMILES	AC50	outcome
FC(F)(F)C(F)(F)C(F)(F)C(F)(F)C(F)(F)C(F)(F)CCI	32.1 µM (active)	
Cc1ccc2ncccc2c1		inactive
CCCCC(CC)COC(=O)CC(C(=O)OCC(CC)CCCC)S(=O)(=O)O (stereo not given)		inactive
Cc1c(C(=O)O)c(O)cc2c1C(=O)c1c(O)c([C@@H]3O[C@H](CO)[C@@H](O)[C@H](O)[C@H]3O)c(O)c(O)c1C2=O		inactive
CC(=O)C(C)=CC1C(C)=CCCC1(C)C (stereo not given)		inactive
CC1(C)NC(=O)NC1=O		inactive
COC(=O)c1ccc(O)cc1		inactive
NCCO		inactive
COc1ccc(C)cc1N	100 µM (active)	
CCCCc1ccc2c(n1)[C@@H](c1ccc(OC)cc1C[C@H](C)C(=O)O)[C@H](C(=O)O)[C@H]2c1ccc2c(c1)OCO2		inactive
Oc1ccc2c(c1)OC[C@@H](N1CCC(O)(c3ccc(F)cc3)CC1)[C@H]2O	50 µM (active)	
CN1CCCC1=O		inactive
C1CCC(SSC2CCCCC2)CC1	66.3 µM (active)	
C=CCOC(=O)c1ccccc1C(=O)OCC=C		inactive
CCOC(=O)C(C)(C)Oc1ccc(Cl)cc1		inactive
CCNc1cccc(C)c1		inactive
CCCCCCCCCCC		inactive
COc1ccc2c(c1)c(CC(=O)O)c(C)n2C(=O)c1ccc(Cl)cc1		inactive
CCCCCCCCCCCCCCCC		inactive
Cc1cccc(C)c1O		inactive

SMILES	AC50	outcome
O=C(OCCCCCOC(=O)c1ccccc1)c1ccccc1		inactive
COc1cccc2c1C(=O)c1c(O)c3c(c(O)c1C2=O)C[C@@](O)(C(=O)CO)C[C@@H]3O[C@H]1C[C@H](N)[C@H](O)[C@H](C)O1		inactive
CCCCOC(=O)CCCCCCCCC(=O)OCCCC		inactive
CCc1c(C(=O)NN2CCCCC2)nn(-c2ccc(Cl)cc2Cl)c1-c1ccc(Br)cc1		inactive
Cc1cccc([N+](=O)[O-])c1C		inactive
O=c1c(O)c(-c2ccc(O)c(O)c2)oc2cc(O)cc(O)c12	5.8 µM (active)	
CCCCCCCCCCO		inactive
CCCCCCCCCCCCCO		inactive
Cc1cccc(Nc2cc(Cl)nc(SCC(=O)O)n2)c1C		inactive
COc1cc(C=O)ccc1O	80.8 µM (active)	
CN[C@H]1CC[C@@H](c2ccc(Cl)c(Cl)c2)c2ccc(S(N)(=O)=O)cc21		inactive
NC(=O)Cn1c(=O)cc(CCN2CCN(c3nccc4sccc34)CC2)c2ccc(F)cc21		inactive
Oc1ccc2ccccc2c1N=Nc1ccccc1	0.0105 µM (active)	
CCCCCCOCCO		inactive
COc1cc(/C=C/C(=O)CC(=O)/C=C/c2ccc(O)c(OC)c2)ccc1O	55.2 µM (active)	
CC(=O)OCCOCCOCCOC(C)=O		inactive
OC[C@@H](O)[C@@H](O)[C@H](O)[C@H](O)CO		inactive
CN1CCN(Cc2cc(-c3ccc4[nH]c(=O)oc4c3)co2)[C@@H](c2ccc(F)cc2)C1		inactive
C[C@]12C=CC(=O)C=C1CC[C@@H]1[C@@H]2C(=O)C[C@@]2(C)[C@H]1CC[C@]2(O)C(=O)CO		inactive
CC(=O)Oc1ccccc1C(=O)O		inactive
